In all, about 7,900 compounds went through this assay and about 400 (5.1%) showed an effect of 50% or more. Only a selection was taken, and strong results are over-represented in it overall.
biological target: Parkinson's disease protein 7 (PARK7/DJ1) (human, UniProt Q99497); assay: primary screen, percent inhibition; read as competition with a fluorescent probe by fluorescence polarization; higher = more effect of the substance; conditions: 100 µM
Summary of the method: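 Fluorescence-polarization probe displacement (JYQ-107, 20 nM final, 2 h) after 2 h preincubation of PARK7 (0.2 μM final) with each fragment at 100 μM final. Read-out ex/em 480/520 nm; remaining activity derived from FP signal loss relative to reference controls.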

Chain of Parkinson's disease protein 7 (PARK7/DJ1) (Q99497 whole entry, looked up, the tested form may be a part): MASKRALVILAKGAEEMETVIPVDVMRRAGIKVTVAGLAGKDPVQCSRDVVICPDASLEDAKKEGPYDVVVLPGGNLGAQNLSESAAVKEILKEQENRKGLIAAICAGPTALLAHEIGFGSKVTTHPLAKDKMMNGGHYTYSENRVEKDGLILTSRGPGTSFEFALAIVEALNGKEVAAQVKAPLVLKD

| Structure (SMILES) | Inhibition % [%] |
| --- | --- |
| COCC1CN(C(=O)c2c[nH]c(C#N)c2)CC(C)(C)O1 (stereo not shown) | 10.6 |
| Cc1cc(C(=O)CCl)c(C)n1CC1CCCO1 (stereo not shown) | 3.43 |
| CC1(C)OB(c2ccnn2-c2ccccc2)OC1(C)C | 14.9 |
| Cc1cc(F)c(C(=O)CCl)cc1F | 5.49 |
| CN(C(=O)CC1OCCCO1)C1CCCCC1 | 3.82 |
| CCc1c(OC(=O)NC)noc1C | 84.6 |
| C=CC(=O)N1CCN(c2c(F)cccc2OC)CC1 | 12 |
| O=C(CCl)Nc1ccc(S(=O)(=O)C(F)F)cc1 | 65.8 |
| Cc1cccc2c(=O)[nH]c(C(Cl)=Cc3ccnn3C)nc12 | 6.42 |
| CN(Cc1ccc(F)cc1)C(=O)CCl | 39.9 |
| C=CC(=O)Nc1ccc2c(cnn2C(F)F)c1 | 6.45 |
| COc1ccc(NS(=O)(=O)C=Cc2ccccc2)cc1 | 1.18 |
| CCc1nccn1S(=O)(=O)c1cc(Cl)c(C)cc1OC | 4.53 |
| O=S(=O)(F)c1cccnc1 | 17.7 |
| Cc1ccc(NC(=O)CN2CCSC2=O)cc1C | 1.36 |
| O=[N+]([O-])c1ccc(C(F)(F)F)c(S(=O)(=O)F)c1 | 102 |
| OB(O)c1ccc(OCc2ccc(Cl)cc2)cc1 | -0.814 |
| CC(=O)N1CCN(C(=O)C=Cc2c(C)nn(C)c2Cl)CC1 | 8.55 |
| COc1ccc(CNC(=O)n2ccnc2)cc1OC | 6.72 |
| C=CC(=O)N1CC(C)OC2(CCOC(C)C2)C1 (stereo not shown) | 9.19 |
| N#Cc1nc(N2CCCC(N3CCNC3=O)C2)ccc1Cl (stereo not shown) | 1.45 |
| C=CC(=O)N1CC(C)(C)O[C@@]2(C[C@@H]3CC[C@H]2C3)C1 | 10.3 |
| Cl.O=C(CCl)NCC(c1ccccc1Cl)N1CCCC1 (stereo not shown) | 3.25 |
| O=C(CCl)c1ccoc1 | 76.6 |
| O=C(NCCCS(=O)(=O)F)OCc1ccccc1 | 95.8 |
| C=CC(=O)NC(=O)NC12CC3CC(CC(C3)C1)C2 | 3.27 |

| Structure (SMILES) | Inhibition % [%] |
| --- | --- |
| COc1ccc(N(CC(F)(F)F)C(=O)CCl)cc1 | 36.5 |
| C=CC(=O)NCCc1nc2ccc(F)cc2n1C | 3.72 |
| N#Cc1ccc(Cl)c(Cl)n1 | 5.12 |
| O=C(CCl)NC(=O)c1cccs1 | 23.4 |
| O=C1OC[C@@H]2CN(Cc3ccccc3)C[C@H]12 (racemic) | 6.21 |
| CC(=O)N(C)Cc1ccc(C(=O)CCl)cc1 | 79.8 |
| C=CC(=O)N1CCCCC1c1noc(C)n1 (stereo not shown) | 3.88 |
| CC(C)N(C)S(=O)(=O)c1ccc(NC(=O)CCl)cc1 | 83.8 |
| CN(CCOc1ccc(Cl)cc1)C(=O)CCl | 63.6 |
| N#Cc1nc(-c2ccco2)oc1N1CCN(C(=O)CCl)CC1 | 51.4 |
| CC1CC(Sc2ccccn2)C(=O)O1 (stereo not shown) | 5.37 |
| CCn1nc(C)c(C(=O)Nc2cccc(S(=O)(=O)F)c2)c1Cl | 8.14 |
| N#Cc1cc(C(=O)O)ccn1 | 4.99 |
| N#CC(c1ccccc1)N1CCN(C(=O)CCl)CC1 (stereo not shown) | 18.3 |
| COc1cccc(CNC(=O)n2ccnc2)c1 | 95.1 |
| C=CC(=O)N1CCC(CCF)CC1 | 5.32 |
| COc1ccc(S(=O)(=O)F)cc1O | 54 |
| O=C(Nc1ccccc1)NN(C(=O)CCl)c1ccccc1 | 93.5 |
| NC(=O)N1CCc2cc(S(=O)(=O)F)ccc21 | 10.9 |
| Cc1cc(C(=O)Cn2cnc(C#N)n2)c(C)n1C1CC1 | 17.1 |
| O=C1CN(C(=O)CCl)c2ccccc2N1 | 56.7 |
| Cc1cc(B2OC(C)(C)C(C)(C)O2)sn1 | 0.986 |
| C=CC(=O)N1CCN(S(=O)(=O)CC)CC1 | 11.7 |
| COc1cc(S(=O)(=O)n2cccn2)c(C)cc1C | 5.05 |
| Cl.O=C(CCl)c1c[nH]c2ncccc12 | 10.6 |
| C=CC(=O)N1CCN(CC2CCOCC2)CC1 | 12.9 |

| Structure (SMILES) | Inhibition % [%] |
| --- | --- |
| Cc1ccc(Cl)c(OCC2CO2)c1 (stereo not shown) | 7.81 |
| Cc1ccc(C=C(C#N)S(C)(=O)=O)s1 | 6.48 |
| Sc1nncc(-c2cccs2)n1 | 94.3 |
| O=C(CCl)N1CCN(C(=O)c2cccs2)CC1 | 40.3 |
| C=CC(=O)N1C[C@H](F)C[C@H]1C(N)=O | 11.6 |
| C=CC(=O)NC1(C2CC2)CCOCC1 | 7.04 |
| O=C(O)c1ccnc(S)c1 | 11.8 |
| O=C(CCCl)Nc1ccccc1 | 3.48 |
| COc1ccc(C2CCCN2C(=O)n2ccnc2)cc1 (stereo not shown) | 6.77 |
| CC1(C)OB(c2cnc3ccnn3c2)OC1(C)C | 5.87 |
| Cc1cc(CN(C)c2ccc(C#N)nc2)no1 | -2.05 |
| Cc1c(NC(=O)c2cccnc2S)cnn1CCC(C)C | 3.61 |
| N#CC(=Cc1cccs1)C(N)=O | 10.8 |
| Cc1ccoc1C(=O)Nc1cccc(S(=O)(=O)F)c1 | 7.02 |
| CCN(C(=O)CCl)C1CC1 | 5.24 |
| CCN1CCN(c2ccc(NC(=O)CCl)cc2)CC1.Cl | 37.8 |
| Cc1nc(C(C)(C)C)nc(S)c1C(=O)O | 1.97 |
| C=CC(=O)N(CC)C1CCOC(C)(C)C1 (stereo not shown) | 8.38 |
| Cc1cc(=O)oc2cc(OCC3CO3)ccc12 (stereo not shown) | 7.44 |
| Cc1ccc(C=CS(=O)(=O)NCCC(=O)O)cc1 | 5.97 |
| O=C(CCl)c1c[nH]c2ccccc12 | 37.9 |
| C=CC(=O)N1CCC(N(C)C(=O)N(C)C)C1 (stereo not shown) | 28.7 |
| CCN(C(=O)CCl)C1CCCCC1 | 9.37 |
| CCn1cc(CCCl)cn1 | 5.4 |
| CN(CCOc1ccccc1F)c1cccnc1C#N | 40.3 |
| Cc1ccc(C=C(C#N)C(N)=O)c(C)c1 | 4.01 |

| Structure (SMILES) | Inhibition % [%] |
| --- | --- |
| O=C(CCl)c1ccc(F)c(C(=O)CCl)c1 | 100 |
| Cl.NCC1OB(O)c2ccccc21 (stereo not shown) | 3.67 |
| O=C(CCl)Nc1ccc2c(c1)CCC2 | 57.8 |
| C=CC(=O)N1CCC(c2ccc(C)nc2)CC1 | 4.08 |
| O=C(CCl)Nc1ccc(N2CCCC2=O)cc1 | 9.28 |
| CC1(C)OB(c2cccc(S(N)(=O)=O)c2)OC1(C)C | 2.2 |
| Cc1ccc(C)c(Cn2cnc(C#N)n2)c1 | 2.61 |
| Cc1nccc(NS(=O)(=O)c2ccc(S(=O)(=O)F)cc2)n1 | 57.9 |
| O=C(c1cc(F)cc(F)c1)N1CCCCC1C1OCCO1 (stereo not shown) | 3.28 |
| O=S(=O)(F)CC1CCOCC1 | 10.5 |
| O=C(CCCl)N1CCc2ccccc21 | 3.9 |
| O=C(O)c1cccc(S(=O)(=O)F)c1 | 95.1 |
| C=CC(=O)N1CCC(c2ccco2)CC1 | 8.73 |
| CC(C)(C)OC(=O)N1CCC(B2OC(C)(C)C(C)(C)O2)C1 (stereo not shown) | 1.29 |
| O=C(CCl)N1CCC(Cc2ccccc2)CC1 | 31.1 |
| CC(=O)c1ccc(F)c(B2OC(C)(C)C(C)(C)O2)c1 | 5.97 |
| CC(C)Cc1nc(C#N)c(NCc2ccncc2)o1 | 6.94 |
| COc1ncc(B2OC(C)(C)C(C)(C)O2)cn1 | 4.41 |
| Cc1csc2ccc(B(O)O)cc12 | 5.69 |
| C=CC(=O)NCCCc1cnn(C)n1 | 5.99 |
| CN(C(=O)CCl)C(c1ccccc1)c1ccccc1 | 6.29 |
| Cc1cc(C)cc(NC(=O)CCl)c1 | 11.3 |
| O=C(CCl)N1CCNC1=O | 78 |
| O=C(CCl)Nc1cccc2cccc(C(=O)O)c12 | 11.2 |
| Cc1ccc(C=CS(=O)(=O)Nc2ccnn2C(C)C)cc1 | 13 |
| O=S(=O)(F)CCCS(=O)(=O)Nc1ccc(F)cn1 | 77.2 |

| Structure (SMILES) | Inhibition % [%] |
| --- | --- |
| O=S(=O)(F)c1ccc(Br)cc1 | 13.2 |
| CCN(c1ccc(NC(=O)CCl)cc1)C(C)C.Cl | 98.6 |
| COc1nc(C)ccc1C(=O)Nc1cccc(S(=O)(=O)F)c1 | 11.7 |
| C=CC(=O)N1CCC(CN(C)Cc2scnc2C)C1 (stereo not shown) | 13.2 |
| CN(C(=O)CCl)C1CCS(=O)(=O)C1 (stereo not shown) | 8.14 |
| CS(=O)(=O)NCCc1ccc(C(=O)CCl)s1 | 97.6 |
| Cc1ccc(C(=O)O)cc1S(=O)(=O)F | 99.4 |
| O=C(CCl)Nc1ccc(S(=O)(=O)N2CCCC2)cc1 | 85.4 |
| Cc1cc(CNC(=O)CCl)ccc1F | 18 |
| Cl.Cl.O=C(O)C1CCN(C(=O)C=Cc2nc3ccccc3s2)C1 (stereo not shown) | 9.53 |
| O=c1cn[nH]c(S)n1 | 74.8 |
| COc1cccc(CN(C)C(=O)CCl)c1 | 76.7 |
| C=CC(=O)N1CCN(C)c2cc(F)ccc21 | 14.6 |
| COCC(=O)Nc1ccc(S(=O)(=O)F)cc1 | 13.6 |
| OB(O)c1ccccc1OCC1CCOC1 (stereo not shown) | 5.05 |
| C=CC(=O)N(Cc1cccc(C)n1)Cc1cccc(C)n1.O=C(O)C(F)(F)F | 8 |
| CC(=O)NC(C)c1ccc(C(=O)CCl)cc1 (stereo not shown) | 38.2 |
| O=C1CC(Cc2ccccc2)N1 (stereo not shown) | 3.33 |
| O=C(CCl)c1cscn1 | 101 |
| CC(=O)Nc1cccc2c1CCN(C1CC(C)OC1=O)C2 (stereo not shown) | 1.86 |
| CC1(C)OB(c2ccc(Cl)cc2)OC1(C)C | 4.5 |
| C=CC(=O)N1CCN(C(=O)OCC(C)C)CC1 | 11.5 |
| C=CC(=O)N1CCCC(NC(C)=O)C1 (stereo not shown) | 8.6 |
